Test results as given in PubChem BioAssay AID720597 (Broad Institute, 2013).
Entries with a potency or affinity are not part of this list.

Biological target: NAD-dependent protein deacylase sirtuin-5, mitochondrial (Homo sapiens) (UniProt Q9NXA8)
Assay: blockers of sirtuin-5 peptide desuccinylation – biochemical, fluorescence imaging, cherry-pick, set 6, dose response (AID 720597);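 further: lower AMC signal can also come from blocking the trypsin step; 0% = median of neutral control wells and -100% = median of positive control wells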
Conditions: Purified SirT5, succinyl-peptide-AMC/trypsin fluorescence; series mostly up to 15 µM; activity change, negative = inhibition: at the top concentration;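 active means fitted half-maximal dose no more than twice the top valid tested dose, for compounds that lower signal; inconclusive means fit invalid, or curve flat with activity between -70 and -30; inactive means potency past limit, curve flat within ±30, or signal increasing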

Chain of NAD-dependent protein deacylase sirtuin-5, mitochondrial (Homo sapiens) (Q9NXA8 whole entry, looked up): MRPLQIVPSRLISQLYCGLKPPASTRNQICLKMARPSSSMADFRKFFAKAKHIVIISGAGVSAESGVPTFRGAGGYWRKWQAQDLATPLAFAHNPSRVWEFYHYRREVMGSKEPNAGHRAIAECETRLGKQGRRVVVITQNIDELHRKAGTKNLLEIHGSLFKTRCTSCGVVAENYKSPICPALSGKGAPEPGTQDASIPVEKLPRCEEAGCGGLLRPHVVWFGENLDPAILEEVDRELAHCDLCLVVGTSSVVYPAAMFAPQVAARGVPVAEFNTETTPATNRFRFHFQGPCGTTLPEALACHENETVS

Activity change, negative = inhibition, inactive:
CC(C)NC(=O)Nc1ccc2c(c1)C(=O)N([C@@H](C)CO)C[C@H](C)[C@H](CN(C)C(=O)NC(C)C)OCCCC[C@@H](C)O2 7.8%, C[C@H](CO)N1C[C@H](C)[C@@H](CN(C)Cc2ccc(C(F)(F)F)cc2)Oc2ccc(NS(=O)(=O)c3ccc(F)cc3)cc2CC1=O -8.64%, CO[C@@H]1CC[C@@H]2CCOc3c(C#N)cccc3C(=O)N(C)C[C@@H](OC)[C@@H](C)C(=O)N(C)C[C@@H]1O2 -4.17%, Cc1ccc(S(=O)(=O)N(C)C[C@H]2OCCCC[C@H](C)Oc3ccc(NS(=O)(=O)c4ccc(Cl)cc4)cc3C(=O)N([C@H](C)CO)C[C@@H]2C)cc1 -9.84%, C[C@@H]1CN([C@H](C)CO)S(=O)(=O)c2ccc(C3=CCCCC3)cc2O[C@H]1CN(C)S(=O)(=O)c1ccc(F)cc1 6.61%, Cc1ccc(S(=O)(=O)N(C)C[C@H]2OCCCC[C@H](C)Oc3ccc(NS(=O)(=O)c4ccc(F)cc4)cc3C(=O)N([C@H](C)CO)C[C@H]2C)cc1 -18.5%, C[C@@H]1CN([C@@H](C)CO)C(=O)c2cc(NS(=O)(=O)c3ccccc3)ccc2O[C@@H]1CN(C)Cc1ccc(Oc2ccccc2)cc1 -5.98%, O=C(C[C@H]1C[C@@H]2c3cc(NC(=O)C4CCC4)ccc3O[C@@H]2[C@@H](CO)O1)NCc1ccc(-c2ccccc2)cc1 -10.6%, CC(C)CC#Cc1ccc2c(c1)O[C@H](CN(C)S(=O)(=O)c1cccc(F)c1)[C@H](C)CN([C@H](C)CO)S2(=O)=O -21.9%, CCCC#Cc1ccc([C@H]2[C@@H](CO)N3CCCCN(S(=O)(=O)Cc4ccccc4)C[C@@H]23)cc1 6.68%
